Assay results: ChEMBL document CHEMBL3988442, “University of Dundee, Small-Polar-MMV Screening Library” (2021)
In all, about 66,000 compounds went through this assay and about 960 (1.5%) showed an effect of 50% or more. Only a selection was taken, and strong results are over-represented in it overall.

System: Trypanosoma brucei
Assay: Trypanosoma brucei 72 hour study
Type: functional, organism-based
Parameters: scale not given: in the data most compounds retested in dose-response had high values

CN1CCCC[C@@H]2[C@H]1[C@@H](c1ccccc1)CCN2C(=O)c1cccnc1
Percent Effect (30.3 µM, […]): -28.46%

CS(=O)(=O)N1CCC2(CC1)CN(CC1CCOC1)c1ccccc12.O=C(O)C(F)(F)F (stereo unspecified)
Percent Effect (30.3 µM, […]): 18.78%

CCSc1cncc(N2CCC(NC(=O)C3CCCCC3)CC2)n1
Percent Effect (30.3 µM, […]): 77.16%

NC(=O)c1c[nH]nc1NC(=O)c1cccc(Cl)c1
Percent Effect (30.3 µM, […]): -12.02%

CCNC(=O)N1CC(c2nc(Cc3ccccc3)no2)C1
Percent Effect (30.3 µM, […]): 0.6321%

Cc1ccc(-c2cc(-c3c(C)nn(CCO)c3C)c(C#N)c(N)n2)cc1
Percent Effect (30.3 µM, […]): 33.48%

CCOCc1cnc2n1CCN(C(=O)c1ccoc1C)C2C (stereo unspecified)
Percent Effect (30.3 µM, […]): -34.9%

Cn1cnnc1S(=O)(=O)C1CCN(S(=O)(=O)c2ccc(F)c(Cl)c2)CC1
Percent Effect (30 µM, 30.03 µM): 73.39%

CC(CC(=O)N1CCN(c2cnccn2)CC1)c1ccc(F)cc1 (stereo unspecified)
Percent Effect (30 µM, 30.03 µM): -67.22%

CC(C)n1nc(CN2CCCCC2)c2c1CN(C(=O)c1ccno1)C2.O=C(O)C(F)(F)F
Percent Effect (30.3 µM, […]): -65.47%

CCCN(C(=O)c1cnccn1)c1nc2c(s1)CCc1c-2cnn1C
Percent Effect (30.3 µM, […]): 47.96%

Cc1nc(C)c(S(=O)(=O)NC(=O)c2ccoc2)s1
Percent Effect (30 µM, 30.03 µM): -10.98%

CCOCC1CN(c2ccncn2)Cc2cnn(CC)c21.O=C(O)C(F)(F)F.O=C(O)C(F)(F)F (stereo unspecified)
Percent Effect (30 µM, 30.03 µM): 24.08%

COc1cccc(N2CCN(CC(O)c3cc(C)ccc3C)CC2)c1 (stereo unspecified)
Percent Effect (30 µM, 30.03 µM): -36.53%

CN(C)CCn1c([C@@H]2CCCO2)cc2cccnc21.Cl
Percent Effect (30.3 µM, […]): -17.47%

O=C(O)C(F)(F)F.O=C1N(CC2CC2)CCC12CCN(c1ncccn1)CC2
Percent Effect (30.3 µM, […]): -19.41%

COc1cc(Cc2nc3c([nH]2)CC(C)(C)CNC3=O)cc(OC)c1
Percent Effect (30 µM, 30.03 µM): -74.64%

CC(C)NC(=O)c1cc2c(c3ccccc3n2C)n1C(=O)N(C)C
Percent Effect (30 µM, 30.03 µM): 61.67%

CCn1nc(C)c2nc(C(C)C)nc(NCC(=O)N3CCOCC3)c21
Percent Effect (30.3 µM, […]): -23.63%

CN1CCCC[C@@H]2[C@H]1[C@@H](c1ccccc1)CCN2C(=O)c1ccncc1
Percent Effect (30.3 µM, […]): 2.626%

Cc1cc(COC(=O)[C@@H]2Cc3ccccc3CN2S(C)(=O)=O)no1
Percent Effect (30 µM, 30.03 µM): 77.9%

CC(C)SCC(=O)NCc1cc2n(n1)CCCN(C1CCCCC1)C2
Percent Effect (30 µM, 30.03 µM): -6.203%

O=C(O)c1cc(-c2ccn(CC3CC3)n2)n2ccccc12
Percent Effect (30.3 µM, […]): -1.96%

CCC(CC)C(CNC(=O)Nc1cnn(CCOC)c1)N(C)C (stereo unspecified)
Percent Effect (30.3 µM, […]): 100.4%

CC(C)NC(=O)c1csc(NC2CC2)n1
Percent Effect (30 µM, 30.03 µM): -15.9%

CN(Cc1ccccn1)C1COC2(CCN(Cc3cccnc3)CC2)C1 (stereo unspecified)
Percent Effect (30 µM, 30.03 µM): -2.463%

Cc1ncccc1OC1(C(=O)NCCNc2ccccc2)CCNCC1
Percent Effect (30.3 µM, […]): 0.199%

O=C(C1CCOCC1)N1C[C@H]2C[C@H](OCc3ccccc3)C[C@H]2C1
Percent Effect (30.3 µM, […]): 32.35%

CN(C)CCOCC1CN(Cc2ccsc2)Cc2nnn(C)c21.O=C(O)C(F)(F)F.O=C(O)C(F)(F)F (stereo unspecified)
Percent Effect (30.3 µM, […]): -20.25%

CN(C)c1ccc(C(=O)N2CCCC(n3cccn3)C2)cn1 (stereo unspecified)
Percent Effect (30.3 µM, […]): -20.71%

Cc1nccn1C1CCCN(C(=O)c2ccc(N(C)C)nn2)C1 (stereo unspecified)
Percent Effect (30.3 µM, […]): -14.31%

Cc1cc(C)n(C2CCCN(C(=O)c3ccc(NC4CC4)nc3)C2)n1 (stereo unspecified)
Percent Effect (30 µM, 30.03 µM): 3.181%

Cc1nc(C)n(C2CCCN(C(=O)c3ccc(O)nc3)C2)n1 (stereo unspecified)
Percent Effect (10 µM): -79.94%

Cc1nc(C)n(C2CCCN(C(=O)c3ccc(NC4CC4)nc3)C2)n1 (stereo unspecified)
Percent Effect (30 µM, 30.03 µM): 56.19%

Cc1nccn1C1CCCN(C(=O)c2ccc(N(C)C)nc2)C1 (stereo unspecified)
Percent Effect (30 µM, 30.03 µM): 59.27%

CN(Cc1nccs1)C1CCN(c2cccc(-c3cscn3)c2)CC1
Percent Effect (30.3 µM, […]): -33.72%

CC(C)CC(C)NC1CCN(c2cccc(-c3cscn3)c2)CC1 (stereo unspecified)
Percent Effect (30 µM, 30.03 µM): -3.57%

CN(C)CCCN(C)C1CCN(c2cccc(-c3cscn3)c2)CC1
Percent Effect (30.3 µM, […]): 17.15%

c1ccc(-c2cccc(N3CCC(NCCc4cscn4)CC3)c2)cc1
Percent Effect (30.3 µM, […]): 99.95%

O=C1CCCN1c1cccc(N2CCC(NCCc3cscn3)CC2)c1
Percent Effect (30.3 µM, […]): 6.374%

c1cc(-c2cscn2)cc(N2CCC(NCCc3cccs3)CC2)c1
Percent Effect (30.3 µM, […]): 64.97%

CC1(c2ccc(Br)cc2)CC(=O)N(CC(N)=O)C1=O (stereo unspecified)
Percent Effect (30.3 µM, […]): -17.28%

Cn1cc(C(=O)CC2CCCN2C(=O)c2cccc3ncccc23)cn1 (stereo unspecified)
Percent Effect (30.3 µM, […]): -17.51%

Cc1ccc(C(=O)NCCC2CN(C3CCCC3)CCO2)c(C)c1 (stereo unspecified)
Percent Effect (30 µM, 30.03 µM): 0.3212%

O=C(c1cc2c(Cl)cccc2[nH]1)N1CCN(CCc2ccccn2)CC1
Percent Effect (30 µM, 30.03 µM): 6.57%

CCOC(=O)c1ccc(S(=O)(=O)NCc2cccnc2N(C)C)cc1
Percent Effect (10 µM): -42.9%

Cc1ccc(CCC(=O)N(C)CCN2CCOCC2)c(C)c1
Percent Effect (30 µM, 30.03 µM): 15.97%

CCOc1ccc(CN2CCCC(c3cc4ncccc4[nH]3)C2)cc1 (stereo unspecified)
Percent Effect (30.3 µM, […]): 100.2%

CCOc1ccc(CN2CCN(C(=O)c3cc(C4CC4)[nH]n3)CC2)cc1
Percent Effect (30.3 µM, […]): -13.15% | Percent Effect (10 mM, 10 mM as filed; unlikely as a test dose): -41.12%

CCOc1nnc(CN2CCCC(c3nc4ccccc4[nH]3)C2)s1 (stereo unspecified)
Percent Effect (30 µM, 30.03 µM): -9.691%

CC(=O)Nc1ccc(CN2CCCC(c3cc4ncccc4[nH]3)C2)cc1 (stereo unspecified)
Percent Effect (30.3 µM, […]): 8.67%

Fc1ccc(CN2CCCC(c3cc4ncccc4[nH]3)C2)cc1 (stereo unspecified)
Percent Effect (30.3 µM, […]): 55.67%

Cl.Cn1nc(C2CCCN(Cc3ccc(F)cc3)C2)c2nccnc21 (stereo unspecified)
Percent Effect (30.3 µM, […]): 4.536%

O=S(=O)(C1CC1)N1Cc2nccn2CC(Cn2cncn2)C1 (stereo unspecified)
Percent Effect (30.3 µM, […]): -41.46%

CC1c2ncc(CN3CCN(C)CC3)n2CCN1Cc1ccc(F)cc1.O=C(O)C(F)(F)F.O=C(O)C(F)(F)F.O=C(O)C(F)(F)F (stereo unspecified)
Percent Effect (30.3 µM, […]): -44.2%

CN(Cc1ccco1)[C@@H]1CN(C(=O)c2cnccn2)C[C@@H]2CCCO[C@@H]21.O=C(O)C(F)(F)F
Percent Effect (30 µM, 30.03 µM): -17.24%

COc1cc(N2CCC3(CCN(Cc4csc(C)n4)C3=O)C2)ncn1.O=C(O)C(F)(F)F (stereo unspecified)
Percent Effect (30.3 µM, […]): -84.03%

COCC1COCCC12CCN(S(=O)(=O)c1cccnc1)CC2.O=C(O)C(F)(F)F (stereo unspecified)
Percent Effect (30.3 µM, […]): -13.71%

O=C(COc1ccc2c(c1)CCC2)NS(=O)(=O)c1cccnc1
Percent Effect (10 µM): -70.49%

Cc1ccc(N2CC[C@@H]3[C@@H]2CCN3C(=O)Cc2ccccc2)nn1.O=C(O)C(F)(F)F
Percent Effect (30.3 µM, […]): -46.46%
